Sampled rows, rich in hits. Any-hit rate of the full collection: about 27%.
CYP2C9 act: human CYP2C9 activators, primary screen, biochemical, luminescence. Cytochrome P450 2C9 (Homo sapiens), P11712. AID 1024, 2008. hit rate 1.4% among 96,000. activation factor at 5 µM. recombinant CYP2C9, luciferin-H conversion; active compounds read high; factor 1 = untreated enzyme, 0 = blocked;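 active = activation factor of 2 or more for CYP2C9 at a 5 µM dose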;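 note: 0 = sulfaphenazole-blocked wells and 1 = vehicle-only wells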
Target sequence (P11712 whole entry, looked up): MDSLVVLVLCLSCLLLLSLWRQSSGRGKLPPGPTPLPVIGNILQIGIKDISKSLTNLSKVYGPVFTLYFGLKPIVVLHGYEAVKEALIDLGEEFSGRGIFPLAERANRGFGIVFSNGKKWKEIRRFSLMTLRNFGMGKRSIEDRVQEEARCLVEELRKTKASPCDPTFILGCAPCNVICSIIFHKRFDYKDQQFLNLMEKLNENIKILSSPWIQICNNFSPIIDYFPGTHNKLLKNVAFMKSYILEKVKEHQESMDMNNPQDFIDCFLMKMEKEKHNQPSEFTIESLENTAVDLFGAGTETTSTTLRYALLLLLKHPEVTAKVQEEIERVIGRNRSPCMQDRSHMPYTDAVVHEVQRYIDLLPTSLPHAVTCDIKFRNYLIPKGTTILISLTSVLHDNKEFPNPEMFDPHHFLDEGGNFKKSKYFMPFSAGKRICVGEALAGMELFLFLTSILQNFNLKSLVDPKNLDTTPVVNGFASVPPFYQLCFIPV
Cav3 T inh: Cav3.2 calcium influx blockers – cell-based, Fluo-4 calcium fluorescence, FDSS, MLSMR library, primary screen | Voltage-dependent T-type calcium channel subunit alpha-1H (Homo sapiens), O95180 | Cav3.2-expressing cells; active compounds read low | B-score at 10 µM | hit rate 4% among 100,000 | AID 449739, 2010;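 active = single-dose well whose peak fluorescence ratio is a statistical outlier from its plate by either plate-standardised score or position-corrected B-score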
CYP2C19 activ: human CYP2C19 activators, primary screen, biochemical, luminescence; AID 1025, 2008; activation factor at 5 µM; 96,000 tested, under 10 active; recombinant CYP2C19, luciferin-H EGE luminescence; active compounds read high; 0 = fully inhibited enzyme, 1 = untreated enzyme;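 active = activation factor of at least 2 at 5 µM in the primary screen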;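 note: 0 = wells with 2.5 mM tranylcypromine and 1 = vehicle-only wells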
CYP2C9 inh: blockers of cytochrome P450 2C9 activity – biochemical, luminescence, ADME assay, primary screen. P11712. CYP2C9 Supersomes, luciferin-H conversion. inhibition, % at 5 µM. hit rate 20% among 96,000;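 active = blocking of liver enzyme CYP2C9 beyond about 50% at 5 µM, limit read from the data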
CYP2C19 inh: blockers of cytochrome P450 2C19 activity – biochemical, luminescence, ADME assay, primary screen | AID 778, 2007 | inhibition, % at 5 µM | CYP2C19 Supersomes, luciferin-H EGE luminescence, 30 min | hit rate 21% among 96,000;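 active = CYP2C19 inhibition above a set limit at 5 µM in the primary screen, cut at about 50% in these data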;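 note: plate controls were negative control wells for no effect and 2.5 mM tranylcypromine positive control for full effect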
Starred values were filed as active, the others as inactive; nt = not tested or not shown.

SMILES	CYP2C9 act	Cav3 T inh	CYP2C19 activ	CYP2C9 inh	CYP2C19 inh
Cc1cc(C)cc(N2C(=O)CC(n3nc(C)cc3C)C2=O)c1 (stereo unspecified)	0.9	-0.068	0.6	12	39
O=C(NC1CCCCC1)c1ccc(S(=O)(=O)NCc2ccco2)cc1	0.7	-0.46	0.9	27	9
C=CCN1C(=O)C(C)(C)Nc2ccccc21	1.2	0.42	1.1	-22	-5
CN(C)CCCN1C(=O)c2oc3ccc(F)cc3c(=O)c2C1c1cccnc1 (stereo unspecified)	1.1	0.62	0.9	-10	8
CC(NC(=O)CSc1ncnc2nc[nH]c12)c1ccccc1 (stereo unspecified)	0.1	-1.3	0.8	94*	23
COC(=O)CSc1c(-c2ccccc2)c2cc(Cl)ccc2[nH]c1=O	0.7	-1.6	0.7	32	34
CCOC(=O)C1(Nc2nccs2)Sc2ccccc2NC1=O (stereo unspecified)	0.6	-0.87	0.4	36	64*
O=C(c1ccc(Cl)c(S(=O)(=O)N2CCCC2)c1)N1CCN(c2ccccn2)CC1	0.7	1.2	0.9	32	11
O=C(OC1CCOC1=O)c1ccc2ccccc2n1 (stereo unspecified)	1.1	0.47	1	-6	-2
Cc1ccc(-c2noc(CN3CCC(C(N)=O)CC3)n2)cc1	1.1	nt	1	-12	3
Cc1cccc(C)c1OC(=O)CSc1nnc(-c2ccccc2O)o1	0.3	-1.5	0.2	67*	75*
O=C(c1cccnc1)N1CCN(c2c(Cl)cccc2[N+](=O)[O-])CC1	0.7	1.2	0.2	29	82*
COc1cc(OC)c(NC(=O)CCNS(=O)(=O)c2cc(Br)cnc2N)cc1Cl	0.1	nt	0.6	94*	36
CC(Sc1nc2ccccc2o1)C(=O)O (stereo unspecified)	0.9	-0.44	0.9	15	12
CC(C)C(NC(=O)CN1C(=O)c2ccccc2S1(=O)=O)C(C)C	1	0.86	0.6	-4	36
Cc1ccccc1-n1c(=O)cc(N2CCN(C(=O)c3ccco3)CC2)[nH]c1=O	nt	0.57	nt	nt	nt
COc1ccc(C(=O)OCn2nnc3ccccc3c2=O)cc1OC	0.9	0.53	1	6	-1
Cc1ccc(NS(=O)(=O)c2ccc(NC(=O)[C@@H]3CCCC[C@@H]3C(=O)O)cc2)c(C)c1	0.8	-0.24	0.9	18	13
CCOC(=O)N=S(=O)(Oc1ccc([N+](=O)[O-])cc1)c1ccccc1 (stereo unspecified)	0.7	0.2	0.2	29	78*
CCCCNC(=S)NNC(=O)c1sccc1C	0.9	-0.041	0.1	12	88*
O=c1ncc(F)c[nH]1	nt	-0.84	nt	nt	nt
CCn1c(CCC(=O)Nc2nc3c(s2)CCCC3)nc2cc(S(=O)(=O)N(C)C)ccc21	0.1	-1.4	0.2	91*	75*
Cc1ccc(/C([O-])=C(/C(=S)NCc2ccco2)[n+]2ccccc2)cc1	0.7	0.13	0.8	25	24
Cc1cc(C)c2c(n1)sc1c(=O)n(Cc3ccccc3Cl)nnc12	0.8	nt	0.7	20	31
O=C1Nc2ccc(S(=O)(=O)NCCC3=CCCCC3)c3cccc1c23	0.6	-0.12	0.4	37	61*
SMILES	CYP2C9 act	Cav3 T inh	CYP2C19 activ	CYP2C9 inh	CYP2C19 inh
COc1ccc(C)cc1NS(=O)(=O)c1ccc(Br)s1	0.7	-1.6	0	30	98*
Fc1ccc(CN2CCSCC2)cc1Br	0.8	-1.3	0.2	16	84*
O=C(CSc1nnc(-c2ccncc2)n1Cc1ccco1)OC1CCCCC1	0.1	-0.071	0	92*	98*
COCc1nnc(SCC(=O)NC(C)c2ccccc2)n1-c1ccccc1 (stereo unspecified)	0.4	0.66	0.4	55*	59*
CCN(CC)S(=O)(=O)c1ccc(NC(=O)CCC2CCCCC2)cc1	0.1	-4.4*	0.2	93*	78*
CCn1c(=O)cc(SCC(=O)N2CCN(c3ccccc3OC)CC2)c2ccccc21	2.3*	-0.76	0.6	-129	43
CCOc1ccccc1-n1c(SCC(=O)NC2CCCC2)nnc1-c1ccoc1C	0.3	-0.15	0.3	74*	68*
CCCCOc1cccc(C(=O)N(Cc2ccco2)C2CCS(=O)(=O)C2)c1 (stereo unspecified)	0.2	-0.099	0.5	82*	46
COc1ccc(NC(=O)Nc2ccc(N(C)C)cc2)cc1	0.8	0.084	0.1	21	86*
O=C(NCc1ccc2c(c1)OCO2)c1ccc(N2CCCC2=O)cc1	0.7	0.053	0.8	29	23
O=C1Nc2ccccc2OC1CC(=O)N1CCN(c2cccc(C(F)(F)F)c2)CC1 (stereo unspecified)	0.3	-3.8	0.7	72*	28
Cc1ccc(-n2c(Cn3cnc4ccccc43)nnc2SCC(=O)O)cc1	nt	0.65	nt	nt	nt
COc1ccc2nc(CC(C)(C)CC(=O)O)c[n+]([O-])c2c1	1	0.73	0.8	4	18
CCN(CC)C(C(=O)Nc1ccc(C(C)C)cc1)c1ccc2c(c1)OCO2 (stereo unspecified)	0.7	-4.9*	0.9	29	14
CCOC(=O)c1ccc2ncc(C(=O)OCC)c(NCCN(C)C)c2c1	nt	1.4	nt	nt	nt
CCOC(=O)CN(C(=O)CSc1nnc(Cc2ccccc2)n1-c1ccc(C)cc1)c1ccccc1	nt	-8.4*	nt	nt	nt
CN1CCN(C(=O)C23CCC(C)(c4nc5ccccc5nc42)C3(C)C)CC1 (stereo unspecified)	1	1.3	1.1	-5	-7
CCCS(=O)(=O)N1CCN(c2ccccc2F)CC1	0.5	0.75	0.3	47	68*
Cc1nc2ccc(S(=O)(=O)N(C)CC(=O)N3CCc4ccccc43)cc2s1	1.3	0.24	0.8	-33	20
Cc1ccc(CSCCNC(=O)CCSc2ccccc2)cc1	0.3	-1.4	0.7	65*	26
CCCc1cc(=O)[nH]c(SCC(=O)N2CCN(S(=O)(=O)c3ccc(C)cc3)C2)n1	0.9	0.62	0.9	13	12
Cc1ccc(N(C(=O)c2ccc(Br)o2)C2C=CS(=O)(=O)C2)cc1 (stereo unspecified)	0.9	-0.009	0.7	8	35
COc1c(Cl)cc(Cl)cc1C(=O)n1nc(C)cc1C	nt	0.0035	nt	nt	nt
CCn1cc(C(=O)OCC(=O)Nc2cc(S(=O)(=O)N(C)C)ccc2C)c(=O)c2ccc(C)nc21	0.7	1.5	0.8	28	18
Cc1nn(C)c(C)c1S(=O)(=O)N1CCCC(C(=O)NCCc2ccc(Cl)cc2)C1 (stereo unspecified)	1.1	1.4	0.9	-13	7
O=C1NCCCC1C(=O)NCCN1C(=O)CCC1=O (stereo unspecified)	1	-0.43	1	0	-2
C=CCc1ccc(OCc2ccc(C(=O)OC)o2)c(OC)c1	0.3	-1.4	0.6	68*	44
CCOc1ccc(S(=O)(=O)N2CCN(Cc3ccccc3)CC2)c2cccnc12	0.6	-0.39	0.5	43	47
